The values that follow come from ChEMBL document CHEMBL1157539, “Thousands of chemical starting points for antimalarial lead identification” (Nature, 2010).

Each structure is given as a SMILES string.

The subject of this test is HepG2. In words: GSK_TCMDC: Percent inhibition of human HepG2 cell line. Test compounds present at 10uM. In kind it is functional.
By Inhibition is commonly meant how much of the control response was suppressed. Consider `COc1cc(NC(=O)N2CCc3ccc(OCCN4CCCCC4)cc32)cc(C(F)(F)F)c1.O=C(O)C(F)(F)F`, for which the Inhibition is listed as 9%.

The compound `Cc1nc(N)nc(N)c1-c1cccc(Cl)c1` registered an Inhibition of 60%.

In the case of `COc1ccccc1N1CCN(Cc2c(O)ccc3cc(Br)ccc23)CC1`, the Inhibition came out at 8%.

The compound `CC(C)NCc1cc(Nc2ccnc3cc(Cl)ccc23)ccc1O.Cl` gave an Inhibition of 27%.

Compound `Cc1cccc2nc(-c3cccc(-c4ccc(C(=O)NCc5ccccc5S(C)(=O)=O)cc4)c3)[nH]c12` gave an Inhibition of 17%.

Regarding `CCNc1cc(C(=O)N[C@@H](Cc2ccccc2)[C@H](O)CNCc2cccc(-c3cncnc3)c2)cc(N2CCCC2=O)c1.O=C(O)C(F)(F)F`, the Inhibition is 5%.

Consider `Br.Cc1cc(F)ccc1Nc1nc(N(C)c2ccccc2)c2cccc(O)c2n1`, for which the Inhibition is 38%.

`O=S(=O)(c1ccc(Oc2ccccc2)cc1)N(CCC(O)(C(F)(F)F)C(F)(F)F)Cc1cccc(O)c1` returned an Inhibition of 0%.

In turn, `CCC(CC)n1c(COC)cc2c3c(N)nc(N)nc3ccc21` yielded an Inhibition of 71%.

As to `COc1ccc(C2C(C(=O)Nc3ccccc3)=C(C)Nc3c(C(=O)Nc4ccccc4)cnn32)cc1` (centres undefined), the Inhibition stood at 13%.

Take `O=C(O)C(F)(F)F.c1cc(CN2CCN(c3ccncc3)CC2)cc(-c2ccc(-c3nc4ccccc4[nH]3)s2)c1`: the Inhibition amounted to 59%.

With `CC(C)N1CCC(N(Cc2ccc(-c3ccc(C(F)(F)F)cc3)cc2)C(=O)Cn2c(CCc3cccc(F)c3F)cc(=O)c3ccccc32)CC1.O=C(O)C(O)C(O)C(=O)O`, the Inhibition is recorded as 50%.

Consider `Cc1c(-c2cccc(NC(=O)C(C)(C)Oc3ccc(Cl)cc3)c2)nc2ncccn12`, for which the Inhibition is listed as 0%.

`Cl.O=C(Nc1cccc(Cl)c1Cl)N1CCc2cc3nccc(N4CCN5CCC[C@H]5C4)c3cc21` had an Inhibition of 9%.
